Source: PubChem BioAssay
Cardio protect: cardioprotection against H2O2-induced cell death, primary screen, uHTS, H9c2 cells, ATPLite luminescence; AID 588492, 2011; protection from H2O2 cell death, % at 20 µM; H9c2 cardiomyocytes, H2O2 injury protection, 2 h; hit rate 0.63% among 360,000;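 active = compounds giving at least 50% protection of heart cells from peroxide-induced death in the single-dose screen, raw or plate-pattern-corrected value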
GAA850 FXN act: FXN promoter activators, primary screen, cell-based, luciferase luminescence, HEK293 lucGAA850 | HEK293 lucGAA850 FXN promoter luciferase reporter, 24 h; percent of 10 µM SAHA response | activation, % at 6 µM | hit rate 0.56% among 360,000;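 active = activation above the average of all compounds screened plus 3 SD, cutoff fixed separately per campaign, cut at about 7.5% in these data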
Gli-Sufu antag: Gli-Sufu pathway antagonists, primary screen, luciferase luminescence, Sufu-KO-LIGHT cells, uHTS. hit rate 0.74% among 340,000. Sufu-KO-LIGHT fibroblasts, Gli luciferase reporter luminescence. inhibition, % at 5 µM. AID 588413, 2011;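 active = inhibition above about 55%, limit read from the data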
COUP-TFII inh: NR2F2 transcriptional activity inhibitors, primary screen, cell-based, luciferase reporter, HEK293T, luminescence; COUP transcription factor 2 (Homo sapiens), P24468; HEK293T NGFI-A luciferase reporter; inhibition, % at 8.6 µM; hit rate 0.7% among 370,000; AID 686940, 2013;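 active = inhibition above a per-plate cutoff, mean inhibition of test wells between control levels plus 3 SD, cut at about 38% in these data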;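 also: cells cotransfected with COUP-TFII expression vector driving the NGFI-A reporter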
SMARCA2 activ: SMARCA2 (BRM) function activators, primary screen, cell-based, luminescence, high throughput; activation, % at 9.1 µM; hit rate 1% among 370,000; MG213 cells, MMTV-luciferase reporter, dexamethasone, overnight; in the data active = activation above about 7.8%
GalR3 antagonist: GalR3 antagonists in HEK293 cells, primary screen, cell-based, fluorescence readout; Galanin receptor type 3 (Homo sapiens), O60755; HEK293 GalR3-CNG cAMP membrane potential fluorescence; galR3 body fused to GalR1 C-terminus; inhibition, % at 3 µM; hit rate 0.44% among 360,000;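 active = inhibition above the screen-wide average plus 3 SD, cut at about 13% in these data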;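 also: forskolin and galanin both at EC90 stimulate the cells; cAMP rise reported by CNG channel membrane potential dye signal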
Target sequence (O60755 1-299 limits assumed): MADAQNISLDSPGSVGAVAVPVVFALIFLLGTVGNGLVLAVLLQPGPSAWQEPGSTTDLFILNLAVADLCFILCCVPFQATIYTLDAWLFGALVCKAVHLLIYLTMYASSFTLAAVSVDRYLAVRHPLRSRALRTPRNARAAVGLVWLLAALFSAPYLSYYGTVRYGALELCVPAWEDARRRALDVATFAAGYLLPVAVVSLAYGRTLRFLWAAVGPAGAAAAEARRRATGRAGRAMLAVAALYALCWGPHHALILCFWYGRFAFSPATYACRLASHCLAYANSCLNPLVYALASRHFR
Hits are given with their value. An excerpt weighted towards active compounds, which were near 3.4% of everything screened.

Screening O=C(N/N=C/c1cn(-c2ccccc2)nc1-c1cccs1)c1ccccc1F returned Cardio protect 75.7, GAA850 FXN act inactive and Gli-Sufu antag inactive.
Cn1c2ccccc2c(=O)c2ccc(Cl)cc21 was read as Cardio protect inactive, GAA850 FXN act inactive, COUP-TFII inh inactive, SMARCA2 activ inactive and GalR3 antagonist inactive.
For COCc1c(C(=O)Nc2ccc3nc(N4CCOCC4)sc3c2)oc2ccccc12 the results were Cardio protect 63.5, GAA850 FXN act inactive, Gli-Sufu antag inactive, COUP-TFII inh inactive, SMARCA2 activ inactive and GalR3 antagonist inactive.
`Cc1ccccc1NC(=O)c1cccc(S(=O)(=O)N2CCOCC2)c1` gave Cardio protect inactive, GAA850 FXN act inactive, Gli-Sufu antag inactive, COUP-TFII inh inactive, SMARCA2 activ inactive and GalR3 antagonist inactive.
COc1ccc(S(=O)(=O)NC(C)C(=O)NCc2ccc3c(c2)OCO3)cc1OC (stereo not drawn) was read as Cardio protect inactive, GAA850 FXN act inactive, Gli-Sufu antag inactive, COUP-TFII inh inactive, SMARCA2 activ inactive and GalR3 antagonist inactive.
Screening C/C(=N\Nc1ncnc2sc(C)c(C)c12)c1ccccn1 returned Cardio protect inactive, GAA850 FXN act inactive, Gli-Sufu antag 94, COUP-TFII inh inactive, SMARCA2 activ inactive and GalR3 antagonist inactive.
For O=C(Nn1c(COc2ccccc2)nc2ccccc2c1=O)C(Cl)(Cl)Cl the results were Cardio protect inactive, GAA850 FXN act inactive, Gli-Sufu antag inactive, COUP-TFII inh inactive, SMARCA2 activ inactive and GalR3 antagonist inactive.
For O=C(/C=C/c1cccc([N+](=O)[O-])c1)Nc1cccc(NC(=O)c2cccs2)c1 the results were Cardio protect 81, GAA850 FXN act inactive, Gli-Sufu antag inactive, COUP-TFII inh inactive, SMARCA2 activ inactive and GalR3 antagonist inactive.
Screening COc1ccc(C(=O)N/N=C/c2cc(Br)ccc2O)cc1OC returned Cardio protect 59.5, GAA850 FXN act inactive, Gli-Sufu antag inactive, COUP-TFII inh inactive, SMARCA2 activ inactive and GalR3 antagonist inactive.
For COc1cc(NC(=O)c2cccc3c(-c4cnn(C)c4)coc23)cc(OC)c1OC the results were Cardio protect 63.7, GAA850 FXN act inactive, COUP-TFII inh inactive, SMARCA2 activ inactive and GalR3 antagonist inactive.
`COc1cccc(CNC2CCC23CCC(C)CC3)c1` (stereo not drawn) gave COUP-TFII inh inactive.
O=C(CP(=O)(c1ccccc1)c1ccccc1)N/N=C/c1cc(Br)cc(Br)c1O was read as Cardio protect 70.7, GAA850 FXN act inactive, Gli-Sufu antag inactive, COUP-TFII inh inactive, SMARCA2 activ inactive and GalR3 antagonist inactive.
Cc1ccc(NC2=C/C(=N/S(=O)(=O)c3cccs3)c3ccccc3C2=O)cc1 was read as Cardio protect inactive, GAA850 FXN act inactive, Gli-Sufu antag 60, COUP-TFII inh inactive, SMARCA2 activ inactive and GalR3 antagonist inactive.
Screening Cc1c(O)ccc(/C(Cc2ccc3ccccc3n2)=N\N)c1O returned Cardio protect 63.2, GAA850 FXN act inactive, Gli-Sufu antag inactive, COUP-TFII inh inactive, SMARCA2 activ inactive and GalR3 antagonist inactive.
Screening O=C1NCCCC1C(=O)N/N=C/c1cccc(O)c1 (stereo not drawn) returned Cardio protect inactive, GAA850 FXN act inactive, Gli-Sufu antag inactive, COUP-TFII inh inactive, SMARCA2 activ inactive and GalR3 antagonist inactive.
`CC(=O)Nc1cccc(NC(=O)c2cc(-c3cccnc3)nc3ccc(Cl)cc23)c1` gave Cardio protect 65.3, GAA850 FXN act inactive, Gli-Sufu antag inactive, COUP-TFII inh inactive, SMARCA2 activ inactive and GalR3 antagonist inactive.
COc1ccc(NC(=O)c2cccc3c(-c4cnn(C)c4)coc23)cc1 was read as Cardio protect inactive, GAA850 FXN act inactive, COUP-TFII inh inactive, SMARCA2 activ inactive and GalR3 antagonist inactive.
For O=C(O)c1ccc(N/N=C/C=C/c2ccc([N+](=O)[O-])o2)cc1 the results were Cardio protect inactive, GAA850 FXN act inactive, Gli-Sufu antag inactive, COUP-TFII inh inactive, SMARCA2 activ inactive and GalR3 antagonist inactive.
